# Source: the supplement of paper PMC8728848
# About 410 targets per protein were measured; listed, in parts, are those with the strongest signals and a random draw of the rest.
# B1: GS7807G-bfa-506-18-506 (Bacteroides fragilis) (protein)
# chain: ASCDKFDEINTDPDATTKVTSSLLATGLLLDITSSSASKSFIYDELLAKQMAWGESMEDYQYNVFGRSGFGGYTTLINAQKMVESVSDDNVNAYDGLAHFIKAYKIFYMSMEMGDLPYEEALQGELGLVRPKYNTQKEVMNFILSDLETAYELFSTAKDFDGDPILGGSISKWKKATTAFQLKVLMHLSKKESDADLKVKERFARIVASGSLMESNEDNLQMKYADKANTVYPFHNTNTKHAGYAMLSTMLIDKFKATGDIRMFYYAKPAKAKLNEGVTADSWDAYIGTDPSLPFEQIEKAYATEQYSGFNARYTDYPSGEPVVRLGYAEQNFILAEAAVRGWISGDASAYYKKAIRAHMEFIASNTPDEEVYHHGHPITEEAIAAFLETPAIQLSGEKEEDIEKILTQRYLASFMQHPYDVYYDYRRTGYPVLPINPATNRNTMNDRLPMRWMYPKSESDYNLEHQNEALERQFGGVDDVNKLMWILQ
# How the values were obtained:
# Experiment in all cases: glycan array binding signal (z-score within array); higher = stronger binding
# Conditions in all cases: glycan notation: IUPAC condensed, linker removed
# [1] = biological target: Fuc(a1-2)Gal(b1-3)GlcNAc(b1-2)Man(a1-3)[Fuc(a1-2)Gal(b1-3)GlcNAc(b1-2)Man(a1-6)]Man(b1-4)GlcNAc(b1-4)[Fuc(a1-6)]GlcNAc
# Outline: (§1)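 The binding signal is a Z-score computed within each array and averaged over linkers. Arrays of the same protein sequence at different concentrations or buffers were also averaged together. Data originate from 3228 arrays in the Consortium for Functional Glycomics database, kept only where the protein sequence was available.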
# [2] = biological target: Fuc(a1-2)Gal(b1-3)GlcNAc(b1-3)[Fuc(a1-2)Gal(b1-3)GlcNAc(b1-6)]GalNAc
# Outline: as §1
# [3] = biological target: Fuc(a1-2)Gal(b1-3)GlcNAc(b1-3)[Gal(b1-4)GlcNAc(b1-6)]Gal(b1-4)Glc
# Outline: as §1
# [4] = biological target: Fuc(a1-2)Gal(b1-3)GlcNAc(b1-3)[Neu5Ac(a2-6)Gal(b1-4)GlcNAc(b1-6)]Gal(b1-4)Glc
# Outline: as §1
# [5] = biological target: Fuc(a1-2)Gal(b1-3)[Fuc(a1-4)]GlcNAc(b1-2)Man(a1-3)[Fuc(a1-2)Gal(b1-3)[Fuc(a1-4)]GlcNAc(b1-2)Man(a1-3)]Man(b1-4)GlcNAc(b1-4)GlcNAc
# Outline: as §1
# [6] = biological target: Fuc(a1-2)Gal(b1-4)[Fuc(a1-3)]GlcNAc(b1-3)[Neu5Ac(a2-6)Gal(b1-4)GlcNAc(b1-6)]Gal(b1-4)Glc
# Outline: as §1
# [7] = biological target: Fuc(a1-2)[Gal(a1-3)]Gal(b1-3)GalNAc(b1-3)Gal(a1-4)Gal(b1-4)Glc
# Outline: as §1
# [8] = biological target: Fuc(a1-2)[Gal(a1-3)]Gal(b1-4)GlcNAc(b1-2)Man(a1-3)[Fuc(a1-2)[Gal(a1-3)]Gal(b1-4)GlcNAc(b1-2)Man(a1-6)]Man(b1-4)GlcNAc(b1-4)GlcNAc
# Outline: as §1
# [9] = biological target: Fuc(a1-2)[Gal(a1-3)]Gal(b1-4)GlcNAc(b1-3)[Fuc(a1-2)[Gal(a1-3)]Gal(b1-4)GlcNAc(b1-6)]GalNAc
# Outline: as §1
# [10] = biological target: Fuc(a1-2)[GalNAc(a1-3)]Gal(b1-4)GlcNAc(b1-2)Man
# Outline: as §1
# [11] = biological target: Fuc(a1-2)[GalNAc(a1-3)]Gal(b1-4)GlcNAc(b1-3)Gal(b1-4)GlcNAc(b1-3)Gal(b1-4)GlcNAc
# Outline: as §1
# [12] = biological target: Fuc(a1-3)[Gal(b1-4)]GlcNAc(b1-2)Man
# Outline: as §1
# [13] = biological target: Fuc(a1-3)[Gal(b1-4)]GlcNAc(b1-2)Man(a1-3)[Fuc(a1-3)[Gal(b1-4)]GlcNAc(b1-2)Man(a1-6)]Man(b1-4)GlcNAc(b1-4)[Fuc(a1-6)]GlcNAc
# Outline: as §1
# [14] = biological target: Fuc(a1-3)[Gal(b1-4)]GlcNAc(b1-3)Gal(b1-3)[Fuc(a1-4)]GlcNAc
# Outline: as §1
# [15] = biological target: Fuc(a1-3)[Gal3S(b1-4)]Glc
# Outline: as §1
# Gal(a1-2)Gal = biological target: Gal(a1-2)Gal
# Outline: as §1
# [16] = biological target: Gal(a1-3)Gal(b1-3)GlcNAc(b1-2)Man(a1-3)[Gal(a1-3)Gal(b1-3)GlcNAc(b1-2)Man(a1-6)]Man(b1-4)GlcNAc(b1-4)GlcNAc
# Outline: as §1
# [17] = biological target: Gal(a1-3)Gal(b1-3)GlcNAc(b1-6)GalNAc
# Outline: as §1
# Gal(b1-3)GalNAc(b1-3)Gal = biological target: Gal(b1-3)GalNAc(b1-3)Gal
# Outline: as §1
# [18] = biological target: Gal(b1-3)GlcNAc(b1-2)Man(a1-3)[Gal(b1-3)GlcNAc(b1-2)Man(a1-6)]Man(b1-4)GlcNAc(b1-4)[Fuc(a1-6)]GlcNAc
# Outline: as §1
# [19] = biological target: Gal(b1-3)GlcNAc(b1-3)Gal(b1-4)GlcNAc
# Outline: as §1
# [20] = biological target: Gal(b1-3)GlcNAc(b1-6)[Gal(b1-3)]GalNAc
# Outline: as §1
# Gal(b1-3)GlcNAc6S = biological target: Gal(b1-3)GlcNAc6S
# Outline: as §1
# [21] = biological target: Gal(b1-4)GalNAc(a1-3)[Fuc(a1-2)]Gal(b1-4)GlcNAc
# Outline: as §1
# [22] = biological target: Gal(b1-4)GlcNAc(b1-2)Man(a1-3)[Gal(b1-4)GlcNAc(b1-2)Man(a1-6)]Man(b1-4)GlcNAc(b1-4)[Fuc(a1-6)]GlcNAc
# Outline: as §1
# [23] = biological target: Gal(b1-4)GlcNAc(b1-2)Man(a1-3)[Man(a1-6)]Man(b1-4)GlcNAc(b1-4)GlcNAc
# Outline: as §1
# [24] = biological target: Gal(b1-4)GlcNAc(b1-3)Gal(b1-3)GlcNAc
# Outline: as §1
# [25] = biological target: Gal(b1-4)GlcNAc(b1-3)Gal(b1-4)GlcNAc(b1-3)Gal(b1-4)GlcNAc(b1-2)Man(a1-3)[Gal(b1-4)GlcNAc(b1-3)Gal(b1-4)GlcNAc(b1-3)Gal(b1-4)GlcNAc(b1-2)Man(a1-6)]Man(b1-4)GlcNAc(b1-4)[Fuc(a1-6)]GlcNAc
# Outline: as §1
binder,measurement,setting,value
B1,glycan array binding signal (z-score),[1],0.142
same,glycan array binding signal (z-score),[2],3.91
same,glycan array binding signal (z-score),[3],0.516
same,glycan array binding signal (z-score),[4],-0.857
same,glycan array binding signal (z-score),[5],0.421
same,glycan array binding signal (z-score),[6],-0.781
same,glycan array binding signal (z-score),[7],-0.536
same,glycan array binding signal (z-score),[8],3.93
same,glycan array binding signal (z-score),[9],0.293
same,glycan array binding signal (z-score),[10],-0.111
same,glycan array binding signal (z-score),[11],-0.91
same,glycan array binding signal (z-score),[12],0.315
same,glycan array binding signal (z-score),[13],1.51
same,glycan array binding signal (z-score),[14],-0.716
same,glycan array binding signal (z-score),[15],-0.945
same,glycan array binding signal (z-score),Gal(a1-2)Gal,-0.863
same,glycan array binding signal (z-score),[16],4.66
same,glycan array binding signal (z-score),[17],1.31
same,glycan array binding signal (z-score),Gal(b1-3)GalNAc(b1-3)Gal,-0.588
same,glycan array binding signal (z-score),[18],2.73
same,glycan array binding signal (z-score),[19],-0.493
same,glycan array binding signal (z-score),[20],-0.028
same,glycan array binding signal (z-score),Gal(b1-3)GlcNAc6S,0.702
same,glycan array binding signal (z-score),[21],-0.448
same,glycan array binding signal (z-score),[22],2.53
same,glycan array binding signal (z-score),[23],1.4
same,glycan array binding signal (z-score),[24],0.201
same,glycan array binding signal (z-score),[25],5.99
